In all, about 310,000 compounds went through this assay and about 14,000 (4.5%) showed an effect of 50% or more. Effects have a minus sign here. The list comes from a sample in which strong results are over-represented; it also holds similar structures and randomly drawn compounds.
Biological target: human ether-à-go-go-related gene (hERG) potassium channel (human, UniProt Q12809)
Test: primary screen, population patch clamp on CHO cells stably expressing hERG; higher = less effect of the substance
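Also: peak tail current of the secondary pulse compared with the same well before compound.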

Chain of human ether-à-go-go-related gene (hERG) potassium channel (Q12809 whole entry, looked up): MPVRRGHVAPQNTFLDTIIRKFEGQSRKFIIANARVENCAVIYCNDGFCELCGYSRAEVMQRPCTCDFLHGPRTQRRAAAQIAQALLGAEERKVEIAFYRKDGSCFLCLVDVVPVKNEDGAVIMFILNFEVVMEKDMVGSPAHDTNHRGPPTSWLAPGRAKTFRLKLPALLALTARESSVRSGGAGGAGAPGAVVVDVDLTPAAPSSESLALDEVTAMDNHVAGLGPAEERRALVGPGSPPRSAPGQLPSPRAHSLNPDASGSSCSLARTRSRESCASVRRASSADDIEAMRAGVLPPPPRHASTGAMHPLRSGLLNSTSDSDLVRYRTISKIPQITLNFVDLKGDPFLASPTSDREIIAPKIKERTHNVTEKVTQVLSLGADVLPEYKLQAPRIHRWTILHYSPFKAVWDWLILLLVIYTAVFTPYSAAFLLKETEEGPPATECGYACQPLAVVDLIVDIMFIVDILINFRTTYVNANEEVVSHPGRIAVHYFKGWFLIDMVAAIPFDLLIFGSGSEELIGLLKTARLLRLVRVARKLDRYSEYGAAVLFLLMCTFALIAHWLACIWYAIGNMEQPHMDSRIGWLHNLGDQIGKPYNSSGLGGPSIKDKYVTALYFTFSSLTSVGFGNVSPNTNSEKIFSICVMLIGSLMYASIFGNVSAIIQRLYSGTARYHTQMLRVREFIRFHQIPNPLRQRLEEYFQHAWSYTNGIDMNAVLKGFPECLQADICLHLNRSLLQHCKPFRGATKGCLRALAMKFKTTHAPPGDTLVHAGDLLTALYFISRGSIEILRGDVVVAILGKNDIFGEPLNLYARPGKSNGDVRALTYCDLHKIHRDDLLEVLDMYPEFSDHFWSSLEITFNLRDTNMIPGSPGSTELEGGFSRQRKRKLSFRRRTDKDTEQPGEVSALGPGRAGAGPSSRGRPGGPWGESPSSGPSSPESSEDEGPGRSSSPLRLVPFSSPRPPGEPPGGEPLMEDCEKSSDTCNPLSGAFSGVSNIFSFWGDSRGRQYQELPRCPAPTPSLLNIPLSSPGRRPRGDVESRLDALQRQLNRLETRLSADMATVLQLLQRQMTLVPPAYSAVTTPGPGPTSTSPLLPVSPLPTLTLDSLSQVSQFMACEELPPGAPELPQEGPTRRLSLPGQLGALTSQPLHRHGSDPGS

| Compound | hERG current change (%, negative = inhibition) at 10uM |
| --- | --- |
| O=C1CC(c2ccccc2)CC(O)=C1C=NCCCN1CCOCC1 (centres unmarked) | -9.92% |
| Cc1ccc(-c2nn(-c3cc(Cl)ccc3[N+](=O)[O-])c(=O)c3ccccc23)cc1 | -22.1% |
| CCCCc1ccc(NC(=O)C(=O)NCCN2CCN(C(=O)c3ccc([N+](=O)[O-])cc3)CC2)cc1 | -22.4% |
| O=C(O)c1cc([N+](=O)[O-])ccc1NCc1ccccn1 | 12.7% |
| COc1cc(/C=C(/C(=O)c2cccs2)c2nc3ccccc3[nH]2)cc(OC)c1O | -56.1% |
| CN1CCN(c2ccccc2NC(=O)c2ccc(-c3ccc(Cl)c(Cl)c3)o2)CC1 | -3.73% |
| Cc1cnc(NC(=O)CSC(=S)N2CCOCC2)s1 | 15.4% |
| O=C(O)CCCN1C(=O)c2ccc(Oc3cccc([N+](=O)[O-])c3)cc2C1=O | 17.6% |
| Cl.N=c1sccn1CC(=O)Nc1cc(Cl)ccc1[N+](=O)[O-] | 2.64% |
| C(=N\N1CCN(C2c3ccccc3-c3ccccc32)CC1)/c1cccnc1 | 2.63% |
| O=C(O)Cc1sc(Nc2ccc(F)cc2)nc1-c1cccs1 | 15.3% |
| N=c1c(S(=O)(=O)c2ccc(Br)cc2)cc2c(=O)n3ccccc3nc2n1C1CCCC1 | 9.15% |
| CS(=O)(=O)Oc1ccc2c(c1)O/C(=C\C=C\c1ccccc1)C2=O | 8.05% |
| Cc1ccc(N2CC(C(=O)N3CCc4ccccc4C3)CC2=O)cc1 (centres unmarked) | -44.5% |
| COc1ccc(NS(=O)(=O)c2cccc(C(=O)NCC(c3ccccc3OC)N3CCCC3)c2)cc1 (centres unmarked) | -55.4% |
| Cc1nc2ccccn2c1C(=O)NC1CCCC1 | 16.2% |
| CC1=C/C(=N\NC(=O)c2ccc(O)cc2)CC1 | 20.8% |
| CCC(C)NC(=O)CSc1nc2ccc(N3CCOCC3)cc2c(=O)n1CCc1ccccc1 (centres unmarked) | 3.14% |
| O=[N+]([O-])c1ccc(Cc2ccccn2)c([N+](=O)[O-])c1 | -50.2% |
| CCCCCCCNC(=O)C1(CC2CC(c3cccc(Br)c3)=NO2)CCN(C(=O)CCCCCBr)CC1 (centres unmarked) | -82.7% |
| c1ccc(Cc2nn3c(COc4ccccc4)nnc3s2)cc1 | 6.61% |
| COc1ccc(CNCCc2c[nH]c3ccccc23)c(OC)c1OC.O=C(O)C(=O)O | -7.44% |
| COc1ccc(F)cc1C(=O)C1CCCN(Cc2ccc(O)cc2)C1 (centres unmarked) | -52% |
| Cc1ccccc1NC(=O)c1cccnc1 | -7.59% |
| Cc1cccc(N2N=C(C(=O)O)CCC2=O)c1 | 10.2% |
| CC(=O)Nc1ccc(OCCC[n+]2cccc(C(=O)[O-])c2)cc1 | 12.5% |
| O=C(O)c1cccc(NS(=O)(=O)c2ccc(Oc3ccc(S(=O)(=O)Nc4cccc(C(=O)O)c4)cc3)cc2)c1 | 20.3% |

| Compound | hERG current change (%, negative = inhibition) at 10uM |
| --- | --- |
| CCCc1cc2c(cc1NS(=O)(=O)c1ccc(CCNC(C)=O)cc1)OCO2 | -63% |
| Cc1ccc2nc(-c3ccc(-c4cccc(Cl)c4)cc3)c(NCc3ccccc3)n2c1.O=C(O)C(F)(F)F | -1.52% |
| CC(Oc1cccc(Cl)c1)C(=O)Nc1ccc(S(=O)(=O)NC2=NCCCCC2)cc1 (centres unmarked) | -22.5% |
| COc1ccc(Cl)cc1NC(=O)CN1CCC(NC(=O)C2CC2)CC1 | -52% |
| C=CCn1cc(C(=O)OC)c(=O)c2cc(S(=O)(=O)N3CCC(C)CC3)ccc21 | -39% |
| CCn1cc(C(=O)NCC2CCCO2)c(=O)c2cc(S(=O)(=O)N3CCC(C)CC3)ccc21 (centres unmarked) | -28.1% |
| CCS(=O)(=O)Nc1ccc(C2=NN(C(=O)c3ccccc3)C(c3cccs3)C2)cc1 (centres unmarked) | 4.84% |
| CCCCN(CC)Cc1c(C)[nH]c2c(ccc3ccccc32)c1=O | -74.3% |
| O=S(=O)(c1ccc(F)cc1)N1CCN(C(=S)NCc2ccccc2)CC1 | 13.8% |
| Br.N#Cc1ccc(OCC(=O)NN2Cc3ccccc3C2=N)cc1 | 4.14% |
| Cc1cccc(-c2nnc(SCC(=O)O)n2Cc2ccccc2)c1 | -6.26% |
| Cc1ccc(OCCNC(=O)C2CC(=O)N(c3ccc(C)cc3)C2)cc1 (centres unmarked) | -4.5% |
| Cc1ccc(Cn2c(N3CCCCCC3)nc3c2c(=O)[nH]c(=O)n3C)cc1 | 0.362% |
| CCNCc1cc(Br)c(OCC(=O)Nc2ccccc2)c(OC)c1.Cl | -19.8% |
| CCCCCNCC(=O)Nc1cc(C(F)(F)F)ccc1OCCOC | -34.2% |
| CCN1CCN(c2ccc(S(=O)(=O)N3CCCCC3)cc2NC(=O)/C=C/c2cccc(OC)c2OC)CC1 | -18.9% |
| N=c1c(C(=O)NCc2ccccc2)cc2c(=O)n3ccccc3nc2n1Cc1ccco1 | -76.4% |
| COc1ccc(-c2c(S(=O)(=O)c3ccccc3)cnn2-c2ccccc2)cc1 | -2.43% |
| C=CCn1c(SCc2ccc(C#N)cc2)nnc1-c1cccc(Cl)c1 | -72.7% |
| COc1cc(/C=N/N(C)C2=NS(=O)(=O)c3ccccc32)cc(OC)c1OC | 7.82% |
| CCOP(=O)(OCC)c1nc(-c2ccc(Br)cc2)oc1N1CCCCC1 | -65.3% |
| CC(=O)Nc1ccc(S(=O)(=O)N2c3ccccc3NC(=O)CC2C)c(Cl)c1 (centres unmarked) | 11.9% |
| COc1ccc(OCC(O)CN(C)C(=O)/C=C/c2cccc([N+](=O)[O-])c2)cc1 (centres unmarked) | -80.5% |
| C#CCN(C(=O)c1ccc(OC2CCN(Cc3ccccn3)CC2)cc1)C1CCCCC1 | -39.6% |
| Cc1ccsc1C(=O)C1CCCN(Cc2cnc(N(C)C)s2)C1 (centres unmarked) | -9.23% |
| COCCNC(=S)N1CCc2cc(OC)c(OC)cc2C1COc1ccc(C(C)C)cc1 (centres unmarked) | 16.7% |
| Cc1ccc(NCc2nnc(SCCN3CCCCC3)n2CC2CCCO2)cc1Cl (centres unmarked) | -92.4% |

| Compound | hERG current change (%, negative = inhibition) at 10uM |
| --- | --- |
| O=C(O)C(=O)O.c1ccc(OCCCN2CCCC2)cc1 | -7.18% |
| COc1ccc(OCC(=O)NNC(=S)NC(=O)c2ccc([N+](=O)[O-])cc2)cc1 | 15.6% |
| O=C(CCC(=O)NC1CCN(Cc2ccccc2)CC1)NCc1ccco1 | -1.88% |
| C/C=C(\C)C(=O)NCCN1C2=NC[C@@H](Cc3ccccc3)N2C[C@@H]1Cc1ccc(OC)cc1 | -60.3% |
| Cc1ccc(-c2c[n+]3c(n2-c2ccccc2)SCC3)cc1.[Br-] | -35.8% |
| CC#CCN1c2ccccc2[C@]23C[C@@H](C(=O)OC)N(C(=O)c4ccco4)C2=NC(C(=O)OC)=C(C(=O)OC)[C@H]13 | -2.03% |
| O=C(NCC1CCN(Cc2ccc(F)cc2)CC1)Nc1cc(F)ccc1F | -65.1% |
| CCOC(=O)C1CCCN(C(=O)COc2ccc(S(=O)(=O)N(CC)c3ccccc3)cc2)C1 (centres unmarked) | -51.8% |
| COc1cc(C(=S)N2CCOCC2)cc(OC)c1OC(=O)c1ccc([N+](=O)[O-])cc1[N+](=O)[O-] | -4.69% |
| CCc1noc(C)c1C(=O)N1CCOCC1 | 14.4% |
| COc1ccc(CC(=O)NNC(=O)CN(C)S(=O)(=O)c2ccc(Cl)cc2)cc1OC | 0.252% |
| O=C(NCCN1CCOCC1)/C(=C/c1ccc(Cl)cc1)NC(=O)c1ccccc1 | -76.5% |
| Cc1ccc(OCC(=O)NNC(=O)CSc2ncnc3sc(C)c(C)c23)cc1 | 39.6% |
| CN(C)CC#CCC(O)(c1ccccc1)c1ccccc1 | -2.15% |
| CCN(c1ccccc1)S(=O)(=O)c1ccc(Cl)c(NC(=O)CSc2nnc(C)s2)c1 | -24.2% |
| O=C(CSCc1ccccc1)Nc1ccccc1 | 8.79% |
| COc1ccc(C(=O)NCc2cc(C)nc3ccccc23)cc1OC | -8.56% |
| COCCn1c(SCC(=O)NC2CCCC2)nnc1C(C)C | 22.6% |
| COC(=O)C1(C)CC1(c1ccccc1)c1ccccc1 (centres unmarked) | -3.98% |
| COc1ccc(Cn2cc(C(=O)c3ccccc3)c(=O)c3cc(OC)ccc32)cc1 | -31.3% |
| COc1ccccc1/C=C/CN1CCC(Oc2ccc(C(=O)N3CCCC3)cc2)CC1 | -24.3% |
| COc1ccc(NC(=O)CSc2nnc(Cc3ccccc3)c(=O)n2N)c(OC)c1 | -18.1% |
| COc1ccc(C(=O)N/C(=C\c2ccc(Cl)cc2)C(=O)NCC2CCCO2)cc1 (centres unmarked) | -38% |
| CCOc1ccc(N(CC(=O)NCc2ccccc2)S(C)(=O)=O)cc1 | -10.9% |
| O=C(Cc1ccccc1)NC(=S)Nc1ccc(OC(F)F)cc1 | -2.31% |
| Cl.OC(CNC1CCCC1)COc1ccc(-c2ccccc2)cc1 (centres unmarked) | -51.8% |

Source: article PMC4336329 (PLoS ONE, 2015)
